Most compounds without a hit are left out; they make up all but 21% or so of the library.
DT40 TDP1 no CPT = qHTS for Inhibitors of human tyrosyl-DNA phosphodiesterase 1 (TDP1): qHTS in cells in absence of CPT; DT40 Tdp1-/- hTDP1 cells, no CPT, ATP luminescence, 48 h; Potency, µM (titrated, usually from 46.2 µM), without a hit: at the top dose activity change, negative = growth inhibition, actives largely listed as inhibitors; 420,000 tested, 15% active; AID 686978, 2013; note: potency is the fitted concentration of half-maximal effect; % is set by controls: 0 for no effect and ±100 for the full control effect; nearly all actives have a fitted effect of over 55% in size
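Chicken DT40 Tdp1-/- cells complemented with human TDP1, screened without camptothecin (DMSO vehicle only), 400 cells/well. Compounds pin-transferred, cells incubated at 37 °C for at least 48 hr. Growth read as ATP-dependent luminescence (CellTiter-Glo, 30 min at RT).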
ClpP mod = qHTS Assay for Activators of ClpP | ATP-dependent Clp protease proteolytic subunit (Bacillus subtilis (strain 168)), P80244 | purified B. subtilis ClpP, FRET peptide cleavage, 20 min | Potency, µM (titrated, usually from 57.5 µM), for inactives: top-dose activity change, negative = active | 340,000 tested, 1.9% active | AID 651965, 2013; active = well fitted falling curve with a large enough effect; inconclusive = small, poorly fitted or top-dose-only effect; inactive = no such curve, though single readings can be large or run the other way; note: potency is the fitted concentration of half-maximal effect; the source files actives as falling curves though it sought activators and does not explain the sign; nearly all actives have a fitted effect of over 65% in size
Target sequence (P80244 whole entry, looked up): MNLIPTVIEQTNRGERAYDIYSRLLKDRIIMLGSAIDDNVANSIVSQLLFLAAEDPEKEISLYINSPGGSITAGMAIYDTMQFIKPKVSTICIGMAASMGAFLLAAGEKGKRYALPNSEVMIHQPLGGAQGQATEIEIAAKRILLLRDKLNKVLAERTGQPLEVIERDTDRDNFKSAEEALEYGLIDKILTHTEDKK
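FRET quenching reversal measured ClpP activation: 10 microg/mL B. subtilis ClpP at pH 8 with the FRET-FV decapeptide, read at 430 nm after 320 nm excitation. The 20-min minus 0-min signal was scaled between DMSO/no-enzyme wells and ADEP (5.8 microM final).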
D3 ag = qHTS of D3 Dopamine Receptor Agonist: qHTS; D(3) dopamine receptor (Homo sapiens), P35462; D3R DiscoveRx beta-arrestin cells, luminescence, 90 min; max activation, %; 410,000 tested, 0.58% active; in the data active = max activation above about 30%; note: 0% is about no effect
Target sequence (P35462 whole entry, looked up): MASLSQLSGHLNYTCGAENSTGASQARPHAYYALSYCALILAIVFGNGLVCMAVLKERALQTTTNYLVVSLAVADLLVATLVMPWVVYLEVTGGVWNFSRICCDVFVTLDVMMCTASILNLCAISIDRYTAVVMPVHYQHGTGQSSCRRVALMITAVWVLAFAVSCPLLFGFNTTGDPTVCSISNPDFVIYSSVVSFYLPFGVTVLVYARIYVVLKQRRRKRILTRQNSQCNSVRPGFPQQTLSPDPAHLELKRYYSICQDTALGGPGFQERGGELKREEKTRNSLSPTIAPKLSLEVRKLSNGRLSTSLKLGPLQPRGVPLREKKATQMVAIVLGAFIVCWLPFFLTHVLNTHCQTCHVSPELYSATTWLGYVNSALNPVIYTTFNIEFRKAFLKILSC
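Agonist-mode cell screen: cells plated at 1500/well and incubated overnight at 37 °C, then exposed to library compounds for 90 min at 37 °C. Detection reagent was added for 30–60 min at room temperature, and luminescence was read.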
D3 antag = qHTS of D3 Dopamine Receptor Antagonist: qHTS; D(3) dopamine receptor (Homo sapiens), P35462; D3R cells, DiscoveRx beta-arrestin luminescence, antagonist mode; active compounds read low; max response, negative = inhibition, %; 360,000 tested, 2.5% active; AID 652054, 2013; in the data active = max response below about -50%; inconclusive = no clear call, values can overlap the other calls; note: % is set by controls: 0 for no effect and ±100 for the full control effect
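Cells expressing the human receptor were seeded at 1500 cells/well, incubated overnight at 37 degrees C in 5% CO2, then exposed to library compounds with dopamine controls for 90 minutes at 37 degrees C before luminescent detection.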
TDP1 cell CPT = qHTS for Inhibitors of human tyrosyl-DNA phosphodiesterase 1 (TDP1): qHTS in cells in presence of CPT; chicken DT40 Tdp1-/-;hTDP1 cells + 20 nM CPT, ATP luminescence, 48 h; Potency, µM (series often up to 46.2 µM), inactives show at the highest dose activity change, negative = growth inhibition, usual class: inhibitors; 420,000 tested, 12% active; note: potency is the fitted concentration of half-maximal effect; % is set by controls: 0 for no effect and ±100 for the full control effect; nearly all actives have a fitted effect of over 55% in size
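Chicken DT40 Tdp1-/- cells complemented with human TDP1, 400 cells/well, exposed to compounds plus 20 nM camptothecin for at least 48 h at 37 C; viability read as ATP content by CellTiter-Glo luminescence.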
IL1B secr inh = qHTS for Inhibitors of Inflammasome Signaling: IL-1-beta AlphaLISA Primary Screen; THP-1 LPS/ATP IL-1B secretion, AlphaLISA, 16 h; active compounds read low; 360,000 tested, 4.7% active; activity change, % at 57.5 µM; AID 743279, 2014; in the data active = activity change below about -50%; inconclusive = mostly about -30% to -49%; note: % is set by controls: 0 for no effect and ±100 for the full control effect
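Secreted IL-1B measured by AlphaLISA bead assay after 16 h compound exposure of THP-1 cells; compounds (final up to 57.5 uM) added 1 h before LPS (250 ng/mL) and ATP (1.25 mM) stimulation; lower signal means less secretion.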
The depositor's hits bear a star; u = inconclusive; x = no result shown. Unless noted, calls come from the whole dose curve; as a rule, active = well fitted inhibition curve with a large enough effect; inconclusive = small, poorly fitted or top-dose-only effect; inactive = flat fitted curve, though single readings scatter.

SMILES	DT40 TDP1 no CPT	ClpP mod	D3 ag	D3 antag	TDP1 cell CPT	IL1B secr inh
Cc1cc(=O)[nH]c2nnc(SCCC(C)C)n12	-10%	-1%	-15	x	8%	x
CCNC(=O)c1cc2c(c(-c3cccc(-c4ccccc4F)c3)n1)[C@H](CCO)N(C(=O)CC)C2	5.8µM*	2%	-5	-6	7.3µM*	38
Cc1cccc(C(=O)Nc2ccccc2C(=O)NCc2ccco2)c1	-22%	-5%	2	-6	3%	-27
COc1ccccc1-c1cnc2c(c1)C(=O)N([C@@H](C)CO)C[C@@H](C)[C@@H](CN(C)C(C)=O)O2	2%	-14%	5	17	-2%	21
O=[N+]([O-])c1cccc(-c2cnc3ccccc3n2)c1	-14%	-2%	-4	35	4%	28
Nc1ccc2cc3ccc(N)cc3nc2c1	2.7µM*	x	12	x	5.3µM*	x
COc1ccccc1-c1c(C(F)(F)F)oc2cc(OC(=O)c3cccc([N+](=O)[O-])c3C)ccc2c1=O	23µM*	1%	-3	-11	21µM*	6
CCc1ccccc1OCCOc1ccc(C)cc1OC	29µM*	2%	-3	4	u	26
COCCCNc1nc(NCc2cccc(Cl)c2)c2cnn(C)c2n1	18µM*	-13%	7	x	u	x
O=C(Cn1c(=O)cnc2ccccc21)Nc1cccc(S(=O)(=O)N2CCOCC2)c1	11%	-28%	20	1	7%	13
CCc1cccc(OCC(O)Cn2c(N3CCCCC3)nc3c2c(=O)[nH]c(=O)n3C)c1 (configuration not stated)	7.3µM*	-1%	11	11	8.2µM*	u
Cc1cc[n+]2cc(-c3cccc([N+](=O)[O-])c3)c(-c3cccc([N+](=O)[O-])c3)cc2c1	3%	-3%	1	15	-2%	-10
O=C(NCCN1C(=O)S/C(=C\c2ccc(Cl)cc2Cl)C1=O)C1=COCCO1	12µM*	-3%	-18	-3	15µM*	u
COc1ccc(Cc2nc3ccc(C(=O)NCCc4ccccn4)cc3o2)cc1OC	-20%	0%	8	11	-20%	-7
O=C(Nc1ccc(F)c(F)c1)c1ccc(-n2cncn2)c([N+](=O)[O-])c1	u	0%	9	-9	8.2µM*	u
COc1ccccc1CNC(=O)c1ccc2c(c1)sc1nc(-c3ccc(F)cc3)cn12	8.2µM*	4%	-2	x	7.3µM*	x
COC(=O)c1cc(=O)nc2sc(-c3ccccc3)nn12	0%	28µM*	-11	4	-12%	24
COc1ccc(-c2c(C(=O)c3ccccc3)[nH]c(N)c2C(=O)c2ccc(Br)cc2)cc1OC	u	0%	-4	-73*	u	3
CC(C)NC(=O)c1cc2c(=O)n3ccccc3nc2s1	21%	2%	-6	-13	-1%	-11
N#Cc1cccc(S(=O)(=O)N2CCN(c3ccnc4cc(Cl)ccc34)CC2)c1	12µM*	4%	2	14	12µM*	-16
CC12CCC3C(CC3(C)C)C(C)(CCC1=O)O2 (configuration not stated)	2%	x	x	x	-3%	x
O=C(c1ccco1)N1N=C(c2ccc(Br)cc2)CC1(O)C(F)(F)F (configuration not stated)	u	x	7	13	-2%	-63*
COc1cc(/C=C2\C(=O)ON=C2c2ccccc2)cc(OC)c1OC	16µM*	-1%	5	21	u	-117*
O=S(=O)(Nc1ccc(N=Nc2ccc(O)c3ccccc23)cc1)c1ccccc1	u	9%	-33	u	u	-60*
COc1ccc(N2CC(C(=O)N3CCN(c4ccccc4OC)CC3)CC2=O)cc1 (configuration not stated)	-28%	x	6	3	-19%	-7
SMILES	DT40 TDP1 no CPT	ClpP mod	D3 ag	D3 antag	TDP1 cell CPT	IL1B secr inh
CCOC(=O)c1ccc(Oc2cc(C)nc(SC)n2)cc1	9.2µM*	0%	-3	16	8.2µM*	25
CCOc1ccc(N2C(=O)CC(N3CCN(c4ccc(C(=O)c5ccncc5)cc4)CC3)C2=O)cc1 (configuration not stated)	21µM*	u	2	-5	u	-3
CC(c1nnnn1C1CCCCC1)N(Cc1ccccc1)Cc1cccnc1 (configuration not stated)	u	1%	2	-28	u	5
CCCCC(=O)Nc1ccc(C(=O)N2CCN(c3ccccc3OC)CC2)cc1	-24%	1%	19	18	u	14
CCOc1ccc(-c2nn(-c3ccccc3)cc2C2NC(=O)NC(C)=C2C(=O)OC(C)C)cc1 (configuration not stated)	u	0%	2	x	u	x
CN1C(=O)c2c(sc3c2CC(C)(C)SC3)N2CCN=C12	21µM*	u	-6	-3	21µM*	-8
CC(=O)c1ccc(NC(=O)c2sc(-n3nc(C)c(CCC(C)C)c3C)nc2C)cc1	u	-4%	5	x	-70%	x
COC(=O)c1ccccc1NC(=O)c1ccc2nc(Cc3ccccc3)oc2c1	u	-6%	-17	x	u	x
Cc1ccc(C)c(NC(=S)N2CCC(C(=O)c3ccc(F)cc3)CC2)c1	-27%	-1%	1	-4	-1%	0
Cc1cc2ccc(=O)oc2cc1OC[C@@H](O)C(C)(C)O	14%	x	x	x	21%	x
O=C(NC1CC1)c1nc(Cn2cc([N+](=O)[O-])cn2)no1	-26%	-1%	0	23	-9%	21
CCOC(=O)c1cc(-c2ccc(OC)cc2)n(CCC(=O)Nc2cccc(C(C)=O)c2)c1C	15µM*	-1%	-3	x	16µM*	x
Cc1nn(Cc2ccccc2)c2ncccc12	u	-6%	1	22	u	6
COc1ccc([C@H]2C[C@@H](n3cc(-c4ccc(F)cc4)nn3)[C@H](O)CN2C(=O)c2cccs2)cc1	u	1%	3	-4	u	-4

Screening results from PubChem BioAssay.
